Our source for the growth values is PubChem BioAssay (NCI).

Compounds without any hit were thinned out: in the full panel of roughly 83,000, 20% have a hit.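 How to read the values: 0–100, growth inhibition (40 = 60% inhibited); 0, no net growth; -100 to 0, cell death (-40 = 40% of starting cells died; -100 = all dead).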 A number with no mark means an inactive call. Active and inactive are the calls of the source. The calls were made as follows: active = growth percent below 10; inactive = the rest.

Among the test systems are NCI-H23 lung; NCI-H226 lung; NCI-H322M lung; HOP-62 NSCLC; NCI-H460 lung; NCI-H522 lung; A549/ATCC NSCLC; 786-0 renal; COLO 205 colon; DU-145 prostate; K-562 leukemia; MALME-3M melanoma; MDA-MB-231 breast; RXF 393 renal; SF-268 CNS; SF-295 CNS; SF-539 CNS; UACC-257 melanoma; M14 melanoma.
What all share (assay): NCI-60 one-dose screen, 48 h (100 = growth as untreated, 0 = no growth, -100 = all killed)
What all share (settings): 10 µM unless noted

For `CCCNCCC(C)=O`, the growth in the assay on NCI-H23 lung is 95.1%; in the assay on NCI-H226 lung, 108%; in the assay on NCI-H322M lung, 119%; in the assay with HOP-62 NSCLC, 106%; in the assay on NCI-H460 lung, 103%; with NCI-H522 lung, 99.6%. Also, the growth in the assay with A549/ATCC NSCLC was 95.6%; in the assay on 786-0 renal, 110%; in the assay on COLO 205 colon, 108%; in the assay with DU-145 prostate it was 122%; with K-562 leukemia it was 98.5%; in the assay on MALME-3M melanoma, 121%. Moreover, the growth in the assay on MDA-MB-231 breast is 113%; in the assay with RXF 393 renal, 127%; in the assay with SF-268 CNS, 115%; in the assay on SF-295 CNS, 97.1%; in the assay with SF-539 CNS it was 114%; in the assay on UACC-257 melanoma, 91.7%. Also, in the assay with M14 melanoma, the growth is 105%.
Consider `COCc1nc(NS(=O)(=O)c2ccc(N)cc2)nc(C)c1Br`, for which the growth in the assay on NCI-H23 lung is 97.1%; in the assay on NCI-H226 lung it was 98.2%; in the assay with NCI-H322M lung, 99%; in the assay with HOP-62 NSCLC, 91%; in the assay with NCI-H460 lung it was 106%; in the assay on NCI-H522 lung it was 76.7%. For the same compound, the growth was 94% in the assay on A549/ATCC NSCLC; 100% with 786-0 renal; 108% in the assay on COLO 205 colon; 116% in the assay with DU-145 prostate; 98% in the assay with K-562 leukemia; 94.6% in the assay on MALME-3M melanoma. Moreover, the growth in the assay on MDA-MB-231 breast was 106%; in the assay with RXF 393 renal, 101%; in the assay with SF-268 CNS it was 109%; in the assay on SF-295 CNS, 93.6%; in the assay on SF-539 CNS, 100%; with UACC-257 melanoma, 104%. Besides, in the assay on M14 melanoma, the growth was 101%.
Turning to `CSc1nc(N)c2[nH]c(-c3cc4ccccc4[nH]c3=O)nc2n1`, the growth in the assay on NCI-H23 lung was 83.9%; with NCI-H226 lung, 105%; in the assay on NCI-H322M lung, 67%; in the assay with HOP-62 NSCLC it was 115%; in the assay with NCI-H460 lung it was 60.4%; in the assay on NCI-H522 lung, 57.2%. Moreover, the growth with A549/ATCC NSCLC was 70.8%; in the assay on 786-0 renal, 72.1%; with COLO 205 colon, 97.9%; in the assay with DU-145 prostate, 72.6%; with K-562 leukemia it was 92.7%; in the assay on MALME-3M melanoma, 90.7%. The growth is 98.8% in the assay with MDA-MB-231 breast; 76.8% with RXF 393 renal; 78.2% in the assay with SF-268 CNS; 99.2% in the assay with SF-295 CNS; 102% with SF-539 CNS; 104% in the assay on UACC-257 melanoma. In addition, in the assay with M14 melanoma, the growth was 77.4%.
`COC(=O)OC1C(O[C@H]2C[C@H]3[C@@H]4CC=C5C[C@@H](O)CC[C@]5(C)[C@H]4CC[C@]3(C)[C@H]2[C@H](C)C(=O)CCC(C)C)OCC(O)C1OC1OCC(O)C(O)C1OC(=O)c1ccc(OC)cc1` (some centres not stated): the growth in the assay with NCI-H23 lung was 27.9%; with NCI-H226 lung, -8.65% (active); with NCI-H322M lung, 45.2%; in the assay with HOP-62 NSCLC, -26.5% (active); in the assay with NCI-H460 lung it was -24.2% (active); with NCI-H522 lung, -49.8% (active). For the same compound, the growth with A549/ATCC NSCLC is 1.81% (active); in the assay with 786-0 renal, -25% (active); in the assay with COLO 205 colon, -52.4% (active); in the assay on DU-145 prostate, 34.8%; with K-562 leukemia, -25.2% (active); with MALME-3M melanoma, -6.07% (active). The growth in the assay on MDA-MB-231 breast is 22.7%; in the assay on RXF 393 renal, -71.9% (active); with SF-268 CNS, -6.22% (active); in the assay with SF-295 CNS it was -66.4% (active); with SF-539 CNS it was -58.1% (active); with UACC-257 melanoma, -55.3% (active). In the assay on M14 melanoma, the growth was -58.5% (active).
Consider `COc1ccc(-c2nc(SCCC(C)C)nc(Nc3ccc(C(=O)O)cc3)c2C#N)cc1`, for which the growth was 92.4% with NCI-H23 lung; 91.4% with NCI-H226 lung; 88.1% with NCI-H322M lung; 95.7% with HOP-62 NSCLC; 89.5% in the assay on NCI-H460 lung; 69.2% in the assay with NCI-H522 lung. For the same compound, the growth was 67.2% in the assay with A549/ATCC NSCLC; 97% with 786-0 renal; 104% in the assay on COLO 205 colon; 93.2% with DU-145 prostate; 67.8% with K-562 leukemia; -52% (active) in the assay on MALME-3M melanoma. Besides, the growth in the assay on MDA-MB-231 breast is 98%; in the assay with RXF 393 renal, 90.1%; in the assay with SF-268 CNS it was 89.4%; in the assay on SF-295 CNS it was 80.5%; with SF-539 CNS, 91.3%; with UACC-257 melanoma, 95.2%. In addition, in the assay with M14 melanoma, the growth was 102%.
Turning to `CCOC(=O)C(Cc1ccccc1)n1c(O)c(/C=N/c2ncc(Cc3ccc(Cl)cc3Cl)s2)sc1=S` (configuration not stated), the growth is 11% in the assay with NCI-H23 lung; 15.5% in the assay with NCI-H226 lung; 15.7% in the assay on NCI-H322M lung; 8.75% (active) in the assay on HOP-62 NSCLC; 2.04% (active) in the assay with NCI-H460 lung; -23.2% (active) in the assay on NCI-H522 lung. Further, the growth was 4.36% (active) with A549/ATCC NSCLC; 17.9% with 786-0 renal; -87% (active) with COLO 205 colon; 26.2% in the assay with DU-145 prostate; 2.17% (active) with K-562 leukemia; -9.77% (active) in the assay on MALME-3M melanoma. The growth with MDA-MB-231 breast is -18.2% (active); in the assay on RXF 393 renal it was 2.54% (active); in the assay on SF-268 CNS, 24.4%; with SF-295 CNS it was -4.55% (active); in the assay on SF-539 CNS, 15%; in the assay with UACC-257 melanoma, -17.9% (active). Further, the growth in the assay on M14 melanoma is 10.8%.
As for `CC(SC(C)C(=O)N/N=C/c1cccc(Cl)c1)C(=O)N/N=C\c1cccc(Cl)c1` (configuration not stated), the growth is 86.8% in the assay with NCI-H23 lung; 93.2% in the assay with NCI-H226 lung; 84.3% in the assay on NCI-H322M lung; 90.4% in the assay on HOP-62 NSCLC; 20.5% in the assay on NCI-H460 lung; 60% with NCI-H522 lung. For the same compound, the growth in the assay on A549/ATCC NSCLC was 15.2%; in the assay with 786-0 renal it was 90.9%; in the assay with COLO 205 colon it was 74.7%; in the assay on DU-145 prostate, 71.9%; in the assay on K-562 leukemia, 79.7%; in the assay on MALME-3M melanoma, 88.9%. In addition, the growth in the assay with MDA-MB-231 breast was 28.1%; with RXF 393 renal, 91.2%; with SF-268 CNS it was 69%; with SF-295 CNS, 66.2%; in the assay with SF-539 CNS, 106%; in the assay on UACC-257 melanoma, 104%. Further, the growth in the assay with M14 melanoma was 85.1%.
For the compound `CCc1onc(-c2ccc(OC)cc2)c1-c1ccccc1OCCN(CC)CC`, the growth with NCI-H23 lung was 85.4%; in the assay on NCI-H226 lung, 93.5%; in the assay with NCI-H322M lung it was 76.6%; in the assay on HOP-62 NSCLC it was 90.4%; with NCI-H460 lung, 98.7%; in the assay on NCI-H522 lung, 88.5%. The growth was 101% in the assay with A549/ATCC NSCLC; 75.9% with 786-0 renal; 67% with COLO 205 colon; 96.7% with DU-145 prostate; 70.7% in the assay with K-562 leukemia; 97.7% in the assay with MALME-3M melanoma. Moreover, the growth in the assay with MDA-MB-231 breast was 93.3%; in the assay with RXF 393 renal, 82.2%; in the assay with SF-268 CNS it was 85.8%; in the assay on SF-295 CNS, 79.5%; in the assay on SF-539 CNS, 90.2%; in the assay on UACC-257 melanoma, 111%. In the assay on M14 melanoma, the growth is 76.3%.
